Bioassay records: PubChem, several laboratories
Compounds with a hit are over-represented: about 3.4% of the library has one in this group of screens.
NRP1-CendR mod: modulators of CendR peptide binding to NRP-1, primary screen, biochemical, fluorescence polarization, uHTS; Neuropilin-1 (Homo sapiens), O14786; FAM-RPARPAR peptide binding to NRP-1; inhibition, % at 25 µM; 360,000 compounds, 0.85% hits; AID 602438, 2012;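 active means inhibition or corrected inhibition above about 18%, plus a signal ratio from 0.5 to 1.5, limit read from the data, passing the limit was not always enough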
ADAM10 inh: human ADAM10 inhibitors, primary screen, biochemical, QFRET, HTS. Disintegrin and metalloproteinase domain-containing protein 10 (Homo sapiens), O14672. recombinant ADAM10, EDANS/DABCYL FRET peptide cleavage, 3 h. 370,000 compounds, 0.62% hits. inhibition, % at 7 µM;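 active means inhibition above a per-campaign cutoff equal to the mean of compounds falling between control-based bounds plus 3 SD, cut at about 20% in these data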;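 further: 0% = DMSO wells while the 100% control is not disclosed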
ADAM17 inh: ADAM17 inhibitors, primary screen, biochemical, QFRET; 370,000 compounds, 0.83% hits; recombinant ADAM17, EDANS/DABCYL FRET peptide cleavage; AID 720648, 2013; inhibition, % at 6.95 µM; Disintegrin and metalloproteinase domain-containing protein 17 (Homo sapiens), P78536;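 active means inhibition above the mean of compounds lying between control limits plus 3 SD, set per campaign, cut at about 8.5% in these data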;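 further: 0% = DMSO-only wells as the low control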
proKLK7 act: proKLK7 zymogen activators, primary screen, biochemical, fluorescence intensity. purified proKLK7, EDANS-DABCYL substrate fluorescence; 100% is mature enzyme control, 0% vehicle. 370,000 compounds, 0.9% hits. Kallikrein-7 (Homo sapiens), P49862. activation, % at 7 µM;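 active means activation above the mean of all tested compounds plus 3 SD, computed per campaign excluding outliers beyond control limits, cut at about 13% in these data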
sPLA2-III inh: human group III sPLA2 inhibitors, primary screen, biochemical, QFRET, BODIPY PC-A2 liposome substrate | QFRET BODIPY PC-A2 liposome hydrolysis, fluorescence | 370,000 compounds, 0.56% hits | Group 3 secretory phospholipase A2 (Homo sapiens), Q9NZ20 | inhibition, % at 12.2 µM | AID 743126, 2013;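 active means inhibition above mean plus 3 SD of compounds lying within the high and low control bounds, cut at about 19% in these data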;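 further: 0% = median of test compound wells and 100% = no enzyme DMSO wells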
Target sequence (Q9NZ20 whole entry, looked up): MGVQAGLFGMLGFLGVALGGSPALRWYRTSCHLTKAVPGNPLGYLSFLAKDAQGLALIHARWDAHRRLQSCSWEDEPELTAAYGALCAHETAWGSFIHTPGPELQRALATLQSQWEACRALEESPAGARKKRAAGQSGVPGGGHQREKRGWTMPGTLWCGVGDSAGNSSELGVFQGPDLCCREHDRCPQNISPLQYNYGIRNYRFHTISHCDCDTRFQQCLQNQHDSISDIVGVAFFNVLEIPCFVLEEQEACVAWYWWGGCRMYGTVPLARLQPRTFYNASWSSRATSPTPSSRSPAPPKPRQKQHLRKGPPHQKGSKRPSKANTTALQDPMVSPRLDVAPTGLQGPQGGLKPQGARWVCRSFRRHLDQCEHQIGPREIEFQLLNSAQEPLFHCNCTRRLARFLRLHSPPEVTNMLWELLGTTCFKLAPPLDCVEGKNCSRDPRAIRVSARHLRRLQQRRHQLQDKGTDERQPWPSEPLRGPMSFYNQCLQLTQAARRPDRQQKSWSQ
An asterisk follows results filed as active; i = inactive; x = not tested or not shown.

SMILES	NRP1-CendR mod	ADAM10 inh	ADAM17 inh	proKLK7 act	sPLA2-III inh
COc1ccc(/C=N/NC(=O)CN(C)S(=O)(=O)c2ccc(NC(C)=O)cc2)cc1	-4.2	3.4	-1.7	-0.2	-0.2
O=C(C(=O)N1CCC(CNS(=O)(=O)c2ccc(C(F)(F)F)cc2)CC1)c1cccs1	x	-0.1	3.8	-0.4	-7.1
O=C(Cc1ccc(F)cc1)N1CCC(CC2CC(c3ccc(Cl)cc3)=NO2)(C(=O)NCC2CCCCC2)CC1 (stereo unspecified)	24.6*	6.8	-0.1	0.3	1.2
O=C(CN1C2=NCCN2c2ccccc21)c1ccco1	32.0*	4.2	-0.6	-0.5	-11.5
Cc1ccc(C(=O)Nn2cnnc2)cc1[N+](=O)[O-]	26.1*	3.6	-0.3	0.1	-3.9
COc1ccc(/C=C/c2cc(-c3ccc(C)cc3)o[n+]2C)cc1	-11.9	i	-159.2	32.1*	2.1
N#Cc1ccccc1NC(=O)C1SC(=Nc2ccccc2)C(C(=O)Nc2ccc(Cl)cc2)=C1N (stereo unspecified)	-7.4	37.1*	16.4*	-0.6	0.3
CCOc1ccc(/C=N/OCC(=O)Nc2ccc3c(c2)OCO3)cc1	32.0*	6.2	3.0	0.2	-3.7
CC(C)COC(=O)C(N)C(C(=O)OCC(C)C)c1ccccc1 (stereo unspecified)	29.7*	-0.3	-2.0	0.3	3.1
O=C(N=C1N=C2C=CC(Br)=CN2Cc2ccccc21)c1ccc([N+](=O)[O-])cc1[N+](=O)[O-]	5.2	17.6	9.1*	-0.5	10.0
COc1ccc(CNC(=O)CC(C)c2ccccc2)cc1 (stereo unspecified)	0.8	-12.6	-7.5	-0.4	5.0
CCOC(=O)[C@]12CCCC3=C1N(CCC3)C(=O)[C@@H](CC(=O)NCc1cccc(C(F)(F)F)c1)C2	x	-5.2	-5.8	-0.1	0.1
CC(C)(C)OC(=O)NCc1ccc(NC(=O)c2nc[nH]c2C(=O)NCCNC(=O)c2[nH]cnc2C(=O)Nc2ccc(CNC(=O)OC(C)(C)C)cc2)cc1	-2.8	x	x	x	x
CCC1=C(OC(=O)N(CC)CC)N2C(=O)OC(=NCC(=O)OC)[C@]2(C)[C@H]2C1=CC[C@H]1C(=O)N(CC(=O)OC)C(=O)[C@H]12	24.1*	5.2	-1.2	0.6	10.9
C=CCn1c(SCC(=O)Nc2ncc(Cc3ccc(Br)cc3)s2)nnc1-c1ccncc1	23.4*	1.3	-3.2	-0.3	-4.2
Cc1cnc(CNc2nc3cc(-c4ccccc4C)sc3c(=O)n2C)cn1	28.2*	-7.7	-0.7	0.3	-17.7
O=C1OCCN1C(=O)[C@H]1[C@H](c2ccc(F)cc2)C(c2ccc(F)cc2)=NN1c1ccc(Br)cc1	-2.7	x	x	x	x
CN1CC(=O)N2[C@@H](C[C@]3(c4c[nH]c5ccccc45)c4ccccc4N(S(=O)(=O)c4ccccc4)[C@H]23)C1=O	x	-2.6	-2.8	x	-10.6
O=C(NCCc1c[nH]c2ccccc12)OCc1cn(Cc2ccc(C(F)(F)F)cc2)nn1	x	8.2	3.2	-0.5	-90.5
Cc1cc(C)c2nc(NNC(=O)c3ccc(S(=O)(=O)N4CC(C)CC(C)C4)cc3)sc2c1 (stereo unspecified)	-0.5	-7.0	-0.5	-2.8	40.6*
COc1cc2c(c(OC)c1OC)C1(CCCCC1)CC2NS(=O)(=O)C(C)C (stereo unspecified)	x	-7.9	-0.5	-0.6	5.8
C=CCN1c2ccccc2[C@]23C[C@@H](C(=O)OC)N=C2NC(C(=O)OC)=C(C(=O)OC)[C@H]13	33.0*	-1.6	-1.3	0.4	2.6
Nc1ncnc2c1ncn2C1OC(CO)C2OC21 (stereo unspecified)	24.2*	2.4	2.5	-0.2	8.1
Oc1ccc2[nH]cnc2c1CN1CCCCC1	25.2*	-7.6	-5.8	-0.5	3.1
CCOc1ccc(C(=O)NC(C(=O)NCCc2ccc(OC(F)F)cc2)C(C)C)cc1 (stereo unspecified)	23.1*	0.7	-0.2	-0.1	-0.6
SMILES	NRP1-CendR mod	ADAM10 inh	ADAM17 inh	proKLK7 act	sPLA2-III inh
COC(=O)c1nc2n(n1)C(c1ccc(OC)c(OC)c1OC)C1=C(CCCC1=O)N2 (stereo unspecified)	17.6*	6.4	0.0	4.3	0.2
Cc1cccc(C)c1NC(=O)CN(C)C(=O)c1cccc(S(=O)(=O)N2CCN(c3ccc(F)cc3)CC2)c1	13.8	-3.6	-2.6	0.7	-0.8
CCOC(=O)C1=C(C)NC2=C(C(=O)CCC2)C1c1cn(Cc2ccc(Cl)cc2Cl)nc1-c1ccccc1 (stereo unspecified)	25.0*	-32.2	-3.0	-9.2	4.1
COc1ccc(S[C@]2(C(=O)N3CCN(c4ncccn4)CC3)CC(=O)N(c3ccc(Cl)cc3)[C@@H]2c2ccc(OC)cc2)cc1	x	-3.4	-3.5	0.5	-2.1
O=C(c1cccs1)n1ccc2ccc(-c3ccc4ccn(Cc5ccccc5)c4c3)cc21	x	-30.3	-10.9	-1.1	14.3
CN1C(=O)c2cc(NC(=O)Nc3ccccc3)ccc2OC[C@H]2O[C@@H](CC(=O)NCc3ccc(-c4ccccc4)cc3)CC[C@@H]21	x	11.6	0.9	-0.4	-16.3
COCc1c(C(=O)N2CCN(Cc3ccc4c(c3)OCO4)CC2)oc2ccccc12	25.6*	-9.7	-3.6	0.2	-0.8
OCC1OC(n2cnc3c(/C=C(\O)c4ccccc4)ncnc32)C(O)C1O (stereo unspecified)	22.5*	-13.9	-0.5	-0.1	-4.8
COc1ccc2c(c1OC)CN1CCc3cc4c(cc3[C@@H]1[C@@H]2O)OCO4	28.7*	x	x	x	x
CCOC(=O)[C@@]12CCCC=C1N(CCc1ccc(Cl)cc1)C(=O)[C@H]2CC(=O)NCc1ccc(OC)c(OC)c1	x	3.3	-0.5	0.5	-13.0
O=C1c2ccccc2C(=O)c2c1ncn2-c1ccccc1	-4.5	0.2	-2.0	0.1	0.7
O=C(Nc1ccc2c(c1)CCC2)c1ccc(F)c(S(=O)(=O)N2CCOCC2)c1	25.3*	-0.7	0.0	-0.2	-1.7
CC(C)Cn1cnc2c1c(=O)n(CC(=O)NC(=O)NC(C)(C)C)c(=O)n2Cc1ccccc1	18.3*	-6.7	2.6	-0.2	-8.9
CCOC(=O)[C@H](O)[C@@H](O)c1cccc([C@H](O)[C@@H](O)C(=O)OCC)c1	24.4*	-3.8	-3.0	0.0	3.4
CCCC1CCC2(CC1)CCC2OC(=S)NCCc1ccc(Cl)cc1 (stereo unspecified)	x	-8.8	-3.1	x	11.8
COc1cc(NC(=S)NCC2CCCO2)c(OC)cc1Cl (stereo unspecified)	0.8	-1.0	-0.4	0.0	4.9
CCOC(=O)C[C@H]1c2cc(C(F)(F)F)ccc2S(=O)(=O)N1C(C)C	33.9*	1.9	-4.4	0.0	3.0
CC(=O)N(c1ccc2oc(=O)sc2c1)S(=O)(=O)c1cccs1	11.7	13.9	1.7	-0.6	-10.7
Cc1cccc(C)c1OCc1cccc(C2Nc3ccccc3C(=O)N2Cc2ccco2)c1 (stereo unspecified)	x	-337.8	-111.7	x	7.4
Cc1sc2nc(SCC(=O)N(CCO)CCO)n(C3CCCCC3)c(=O)c2c1C	24.1*	-4.3	2.8	0.0	2.7
C=CCN1C(=O)[C@@H](CC(=O)NCCCC)[C@]2(C(=O)OC)CCCCC=C12	x	2.0	1.1	0.2	-1.8
